{"source": "PubChem BioAssay AID1345085", "about": "(National Center for Advancing Translational Sciences (NCATS), 2018)", "note": "Results filed as inconclusive are left out. A call without a number means that no potency is given here. Activity calls are given as the source filed them. The call rests on the fitted dose curve; in most records, active means well fitted cell-killing curve with a large enough effect; inconclusive means small, poorly fitted or top-dose-only effect, or effect the other way; inactive means no such curve, though single readings can be large or run the other way. Potency means the concentration at half of the fitted maximal effect."}
{"test_system": "SKOV3", "assay": "Confirmatory qHTS for gynecologic anti-cancer compounds from libraries of approved drugs and bioactive compounds; further: nearly all actives have a fitted effect of over 55% in size", "conditions": "gynecologic cancer cell panel viability, ATPlite luminescence, 48 h; series mostly up to 57.6 µM", "outline": "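Viability is measured as ATP-dependent luciferase light using ATPlite, read 15 min after reagent addition at room temperature. Compounds, in DMSO, span 57.5 uM down to 0.977 nM over 11 threefold steps for 48 h.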"}
{"smiles": "COc1cc(N2CCC(N3CCN(C)CC3)CC2)ccc1Nc1ncc(Cl)c(Nc2ccccc2S(=O)(=O)C(C)C)n1", "Potency": "19.3 µM (active)"}
{"smiles": "FC(F)(F)c1ccc(/C=C/c2nc(COc3ccc(CCCCn4ccnn4)cc3)co2)cc1", "Potency": "inactive"}
{"smiles": "NS(=O)(=O)OC[C@@H]1C[C@@H](n2ccc3c(N[C@H]4CCc5ccccc54)ncnc32)C[C@@H]1O", "Potency": "inactive"}
{"smiles": "CCN1CCN(Cc2ccc(-c3cc4c(NC(C)c5ccccc5)ncnc4[nH]3)cc2)CC1", "note": "(centres undefined)", "Potency": "17.2 µM (active)"}
{"smiles": "O=C(CCCCCCC(=O)Nc1ccccc1)NO", "Potency": "1.37 µM (active)"}
{"smiles": "O=c1cc(CN2CCOCC2)occ1OCCCCCSc1ccnc2cc(C(F)(F)F)ccc12", "Potency": "inactive"}
{"smiles": "CCC1C(=O)N(C)c2cnc(Nc3ccc(C(=O)NC4CCN(C)CC4)cc3OC)nc2N1C1CCCC1", "note": "(centres undefined)", "Potency": "0.109 µM (active)"}
{"smiles": "Cc1cc(Nc2nc(N[C@@H](C)c3ccc(F)cc3)c(C#N)cc2F)n[nH]1", "Potency": "7.69 µM (active)"}
{"smiles": "COc1cc(Nc2c(C#N)cnc3cc(OCCCN4CCN(C)CC4)c(OC)cc23)c(Cl)cc1Cl", "Potency": "19.3 µM (active)"}
{"smiles": "COc1ccc2cc3[n+](cc2c1OC)CCc1cc2c(cc1-3)OCO2", "Potency": "inactive"}
{"smiles": "c1cc(N[C@@H]2CCNC2)nc(-c2cnc3ccc(-c4cn[nH]c4)cn23)c1", "Potency": "inactive"}
{"smiles": "CN1C2CCC1CC(OC(=O)[C@H](CO)c1ccccc1)C2", "note": "(some centres undefined)", "Potency": "inactive"}
{"smiles": "CCCc1nn(C)c2c(=O)[nH]c(-c3cc(S(=O)(=O)N4CCN(C)CC4)ccc3OCC)nc12", "Potency": "inactive"}
{"smiles": "C=CC(=O)Nc1cccc(Oc2nc(Nc3ccc(N4CCN(C)CC4)cc3)ncc2Cl)c1", "Potency": "1.72 µM (active)"}
